Only some compounds are listed: those with a hit (about 3.6% of all), similar ones and a draw of the others.
Mm-Cpn inhibitor = M. maripaludis TRiC chaperonin inhibition. AID 504842. 330,000 compounds, 0.031% hits. purified Mm-Cpn ATPase, ADP Transcreener TR-FRET. Potency, µM (top dose mostly 76.9 µM), actives largely listed as inhibitors; also: nearly all actives have a fitted effect of over 80% in size
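Inhibition of chaperonin ATP hydrolysis is measured as reduced ADP production, detected by competitive TR-FRET in which signal falls with ADP. Final enzyme 25 nM and ATP 10 uM, reacted 30 min at 37°C.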
TDP43 rescue = TDP-43 toxicity inhibition in yeast; TDP-43 expressing yeast growth rescue, BacTiter-Glo, 24 h; Potency, µM (highest dose often 46.1 µM), hits mostly activators; 410,000 compounds, 1.8% hits; AID 652104; also: nearly all actives have a fitted effect of over 50% in size
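Growth rescue of TDP-43-toxic yeast measured as ATP luminescence (BacTiter-Glo). Cells grown to mid-log in raffinose, induced in galactose at OD600=0.02, exposed to compound 24 hr at 30 deg C.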
ClpP mod = qHTS Assay for Activators of ClpP | ATP-dependent Clp protease proteolytic subunit (Bacillus subtilis (strain 168)), P80244 | purified B. subtilis ClpP, FRET peptide cleavage, 20 min | Potency, µM (titrated, usually from 57.5 µM) | 340,000 compounds, 1.9% hits; active = well fitted falling curve with a large enough effect; inconclusive = small, poorly fitted or top-dose-only effect; inactive = no such curve, though single readings can be large or run the other way; also: the source files actives as falling curves though it sought activators and does not explain the sign; nearly all actives have a fitted effect of over 65% in size
Target sequence (P80244 whole entry, looked up): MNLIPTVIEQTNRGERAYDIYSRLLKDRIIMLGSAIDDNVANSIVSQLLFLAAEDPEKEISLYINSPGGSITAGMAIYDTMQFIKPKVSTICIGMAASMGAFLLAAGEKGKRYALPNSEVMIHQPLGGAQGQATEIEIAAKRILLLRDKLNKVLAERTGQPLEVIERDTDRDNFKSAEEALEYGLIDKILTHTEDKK
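Buffer: 100 mM Tris/HCl pH8, 100 mM KCl, 0.05% low protease BSA, 2.5% glycerol, 0.01% Tween-20. ClpP 10 microg/mL final; 20 min RT; delta FRET normalized to ADEP and DMSO controls.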
aSyn rescue = inhibitors of alpha-synuclein toxicity in yeast; Yeast expressing alpha-synuclein, growth rescue, BacTiter-Glo, 24 h; Potency, µM (doses to about 46.1 µM), actives largely listed as activators; 370,000 compounds, 0.14% hits; also: nearly all actives have a fitted effect of over 65% in size
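Screening used galactose-induced yeast with toxic alpha-synuclein levels, exposed to compound for 24 hr at 30 deg C. Cell growth, read with BacTiter-Glo luminescence, gave the measured signal.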
FUS yeast rescue = rescues growth of FUS-expressing yeast. S. cerevisiae FUS-expressing, growth rescue, OD600, 24 h. Potency, µM (series often up to 76.6 µM), hits mostly activators. 390,000 compounds, 0.24% hits. AID 1347120; also: nearly all actives have a fitted effect of over 55% in size
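Compound concentration series was pinned onto galactose-induced FUS-expressing yeast seeded at OD 0.005. Plates sat 24hr at 30C; absorbance at 600 nm gave growth. DMSO served as background control.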
Abeta rescue = compounds reversing amyloid beta toxicity in yeast. Potency, µM (series often up to 46.1 µM), actives largely listed as activators. yeast expressing A-beta42, growth rescue, OD600, 48 h; response scale: 0% DMSO, 100% iron-clioquinol control. AID 1347071. 410,000 compounds, 0.063% hits; also: nearly all actives have a fitted effect of over 55% in size
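Growth rescue measured by 600 nm absorbance after 48 h yeast culture at 30 C with compound. Values normalized between DMSO and an equimolar ferric chloride plus clioquinol control.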
A number is an active result; - = inactive; ? = inconclusive; . = no result given; [ ] = dose if it differs, or a comment. Unless noted, calls follow the shape of the dose curve; as a rule, active = well fitted curve in the direction sought with a large enough effect; inconclusive = small, poorly fitted or top-dose-only effect, or another doubt; inactive = no such curve, though single readings can be large; an effect the other way counts as inactive or inconclusive.

SMILES | Mm-Cpn inhibitor | TDP43 rescue | ClpP mod | aSyn rescue | FUS yeast rescue | Abeta rescue
Cc1cc(=O)c2cc(C(=O)c3ccccc3)ccc2[nH]1 | - | - | - | - | - | -
O=C(CCl)Nc1cccc(-c2cnc3ccccc3n2)c1 | - | 13µM | - | - | - | -
CCOC(=O)c1ccc2[nH]c(C)c(C)c2c1 | . | - | - | - | - | -
Cc1cc(C)c(OCC(=O)Nc2nc(-c3ccccn3)cs2)c(C)c1 | - | - | . | 13µM | ? | -
CC(=O)c1ccc(NC(=O)CSc2cn(CC(=O)N(C(C)C)C(C)C)c3ccccc23)cc1 | . | - | - | . | - | -
O=C(c1ccccc1)N1CCN(c2ncnc3sc4c(c23)CCC4)CC1 | - | 22µM | - | - | - | -
COc1ccc(-c2nnc(SCc3cc(=O)c4cc(C)cc(C)c4[nH]3)n2C)cc1 | . | - | - | . | - | -
CCCN1C/C(=C/c2ccc3c(c2)OCO3)C(=O)/C(=C/c2ccc3c(c2)OCO3)C1 | - | - | - | - | - | -
COc1ccccc1C(=O)NS(=O)(=O)c1ccc(C)cc1 | - | 18µM | - | ? | - | -
Clc1ccc2[nH]c3c(N4CCC5(CC4)OCCO5)ncnc3c2c1 | - | - | 13µM | - | - | -
Cc1ccc2c(=O)c(C(=O)c3ccc(F)cc3)cn(CC(=O)NCc3ccccc3)c2n1 | . | - | - | . | - | -
Cc1ccc(NC(=O)C2CCCN2S(=O)(=O)c2cccc3nsnc23)c(Br)c1 (stereo not given) | . | 20µM | - | . | - | -
O=C(Cn1c(=O)c2cccn2c2cccnc21)NCCCN1CCN(c2ccc(Cl)cc2)CC1 | . | . | . | . | - | .
CCNC(=S)N/N=C(\C)c1ccc2ccccc2c1 | - | . | . | . | . | .
COC(=O)c1ccccc1NC(=O)c1ccc2c(c1)CC(C)O2 (stereo not given) | - | 13µM | - | - | - | -
C/C(=N\Nc1nc(C(C)(C)C)cs1)c1ccccc1 | - | 22µM | - | - | - | -
Cc1oc2c(CN3CCCC3)c(O)ccc2c(=O)c1-c1ccc(Br)cc1 | - | - | 14µM | - | - | -
Cc1cccc2sc(N(Cc3cccnc3)C(=O)CCOc3ccccc3)nc12 | . | - | - | . | - | -
Cn1c(C(=O)O)cc2cc(Oc3ccccc3)ccc21 | - | 22µM | - | - | - | -
Cc1c(C(=O)NCc2ccccc2)sc2nc3n(c(=O)c12)CCCCC3 | . | ? | - | . | - | -
Cn1c(=O)c2c(nc(Oc3cccc(Br)c3)n2C)n(C)c1=O | - | 13µM | - | - | - | ?
COc1ccc(-c2cc3ncc(C)n3c(Nc3ncccc3C(N)=O)n2)cc1OC | . | . | . | - | . | .
Cc1ccc(-c2nnc(-c3ccccc3)o2)cc1 | - | - | ? | - | - | -
Cc1ccc(Cl)c2sc(N3CCN(C(=O)C4CC4)CC3)nc12 | . | 14µM | - | . | ? | -
CC1CCN(C(=O)Cn2cc(SCC(=O)Nc3ccccc3C(F)(F)F)c3ccccc32)CC1 | . | - | - | . | - | -
SMILES | Mm-Cpn inhibitor | TDP43 rescue | ClpP mod | aSyn rescue | FUS yeast rescue | Abeta rescue
c1ccc2c(c1)ncn2Cc1nnc2sc(-c3ccc4c(c3)OCO4)nn12 | - | - | 28µM | - | - | -
CC(=O)c1ccccc1NC(=O)COC(=O)C1CCCN1S(=O)(=O)c1ccccc1F (stereo not given) | - | - | - | 14.1µM | - | -
COc1ccc(Cn2c(C(=O)O)c(CNCCc3cc(OC)ccc3OC)c3ccc(C)cc32)cc1 | . | - | - | . | 28µM | -
Cc1ccc(C(C)C)c(Oc2nnnn2-c2ccccc2)c1 | - | - | - | - | - | -
Cc1nc(C#N)nc(Oc2ccccc2)c1Cl | . | . | - | - | . | .
COCCNC(=O)c1cc2c(-c3ccccc3F)nn(C)c2s1 | - | ? | 25µM | - | - | -
